# Pf growth 48h: Primary qHTS for delayed death inhibitors of the malarial parasite plastid, 48 hour incubation; P. falciparum luciferase growth in erythrocytes, 48 h; Potency, µM (highest dose often 28.7 µM), inactives show top-dose activity change, negative = inhibition, usual class: inhibitors; hit rate 5.9% among 310,000; AID 504832, 2011
#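 First compound was added to culture medium, then infected red cells at 0.1% parasitemia and 2% hematocrit (final). After incubation at 37 C under 5% CO2, luciferase detection reagent was dispensed and light output recorded.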
# AmpC no deterg: qHTS Inhibitors of AmpC Beta-Lactamase (assay without detergent). hit rate 0.52% among 330,000. AmpC nitrocefin hydrolysis, absorbance 480 nm, 0.0001% Triton. P00811. AID 485341, 2010. Potency, µM (top dose mostly 57.1 µM), for the others: at the top dose activity change, negative = inhibition, usual class: inhibitors;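 note: plate controls were no compound for no effect and no enzyme for full effect; nearly all actives have a fitted effect of over 20% in size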
# Target sequence (P00811 whole entry, looked up): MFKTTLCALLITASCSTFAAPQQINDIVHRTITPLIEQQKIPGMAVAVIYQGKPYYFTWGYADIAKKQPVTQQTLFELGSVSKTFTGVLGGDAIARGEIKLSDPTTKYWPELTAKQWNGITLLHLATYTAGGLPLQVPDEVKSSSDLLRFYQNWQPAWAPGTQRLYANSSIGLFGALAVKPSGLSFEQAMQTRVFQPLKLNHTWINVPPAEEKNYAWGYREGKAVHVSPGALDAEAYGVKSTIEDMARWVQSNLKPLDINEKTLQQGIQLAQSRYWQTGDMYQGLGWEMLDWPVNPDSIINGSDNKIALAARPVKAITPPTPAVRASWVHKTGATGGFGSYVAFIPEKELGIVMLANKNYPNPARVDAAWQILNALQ
#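 AmpC (5.3 nM in the dispensed reagent) in 20 mM phosphate pH 7.0 with 0.01% (detergent screen) or 0.0001% Triton X-100 was preincubated with compounds for 15 min at room temperature. Nitrocefin was then added from an 800 uM solution, and hydrolysis was followed at 480 nm.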
# AmpC inh detg: qHTS Inhibitors of AmpC Beta-Lactamase (assay with detergent). P00811. AmpC hydrolysis of nitrocefin, absorbance 480 nm, 0.01% Triton. Potency, µM (highest dose often 114 µM), without a hit: top-dose activity change, negative = inhibition, usual class: inhibitors. hit rate 0.041% among 370,000;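 note: 0% = no-compound wells and -100% = no-enzyme wells; nearly all actives have a fitted effect of over 25% in size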
#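 AmpC (5.3 nM in the dispensed reagent) in 20 mM phosphate pH 7.0 with 0.01% (detergent screen) or 0.0001% Triton X-100 was preincubated with compounds for 15 min at room temperature. Nitrocefin was then added from an 800 uM solution, and hydrolysis was followed at 480 nm.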
# Pf growth 96h: Primary qHTS for delayed death inhibitors of the malarial parasite plastid, 96 hour incubation | P. falciparum luciferase reporter growth, 96 h | Potency, µM (top dose mostly 28.7 µM), for inactives: at the top dose activity change, negative = inhibition, actives largely listed as inhibitors | hit rate 6.9% among 320,000
#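 Compounds incubated with erythrocytes infected by luciferase-expressing P. falciparum (2% hematocrit, 0.05% parasitemia final) for 96 hours, 37 C in 5% CO2. Growth inhibition scored as decreased luciferase luminescence.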
# HCV inhibitor: qHTS Assay for Inhibitors of Hepatitis C Virus (HCV); hit rate 3.4% among 340,000; Huh7.5.1 HCVcc-Cre infection, luciferase reporter, 44 h; Potency, µM (doses to about 41.8 µM), for inactives: at the top dose activity change, negative = inhibition, hits mostly inhibitors
#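 A cell-based infection assay in which seeded cells (1,000 per well) receive test compound after 4 h, are inoculated with HCVcc-Cre at approximately 0.5 moi, and are incubated 44 h before luminescence detection.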
# AMA1-RON2 inh: qHTS for Inhibitors of AMA1-RON; Towards Development of Antimalarial Drug Lead: Primary Screen. Plasmodium falciparum AMA1 (3D7) - RON2 peptide interaction. Potency, µM (top dose mostly 58.2 µM), for the others: top-dose activity change, negative = inhibition, most hits filed as inhibitors. hit rate 0.2% among 360,000. AlphaScreen AMA1-biotinylated RON2 peptide binding. AID 720542, 2013;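 note: 0% = vehicle wells and -100% = peptide control; nearly all actives have a fitted effect of over 45% in size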
#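 AMA1 (3D7) with his tag at 25 nM final met compounds first, then biotinylated RON2 peptide at 25 nM; detection used donor plus acceptor beads, 10 µg/mL apiece, read by AlphaScreen after 30 min at room temperature.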
# * = called active by the depositor; ? = inconclusive; / = not tested or not shown; ! = not active in a repeat; [ ] = remark or other dose. Hits are enriched below; roughly 11% of the tested compounds scored in any of these assays. Calls come from the whole dose curve; as a rule, active = well fitted curve in the direction sought with a large enough effect; inconclusive = small, poorly fitted or top-dose-only effect, or another doubt; inactive = no such curve, though single readings can be large; an effect the other way counts as inactive or inconclusive. Unless noted, % is set by controls: 0 for no effect and ±100 for the full control effect; potency is the fitted concentration of half-maximal effect.
SMILES,Pf growth 48h,AmpC no deterg,AmpC inh detg,Pf growth 96h,HCV inhibitor,AMA1-RON2 inh
O=[N+]([O-])c1cccc(-c2c(-c3ccccc3)ncc3ccc(F)cc23)c1,-8.4%,-25.4%,-6.9%,4.65µM*,-20.8%,?
CC1CCN(c2nc3c(c(=O)n(C)c(=O)n3C)n2Cc2ccccc2)CC1,13.1µM*,99.9%,-0.6%,?,?,-6.8%
O=C(Nc1cccc([N+](=O)[O-])c1)c1cccc(C(=O)Nc2cccc([N+](=O)[O-])c2)c1,2.94µM*,-23.8%,-12.9%,?,0.1%,-1.8%
Cc1ccc(NC(=O)Cn2c(=O)n(CCCCC(=O)NCCc3ccc(Cl)cc3)c(=O)c3ccccc32)cc1,/,/,15.1%,/,/,/
Cc1cc(C)c2nc(N(Cc3cccnc3)C(=O)c3ccc(S(=O)(=O)N(C)C)cc3)sc2c1,/,/,0.6%,/,/,/
CCCCc1nc2cc(C(=O)NCc3nccn3CC)ccc2o1,34.8%,7.8%,-4.4%,-19.9%,-19.6%,94.5%
CCCCc1nn2c(=O)cc(COC(=O)c3cccc(NC(=O)c4cccc(Cl)c4)c3)nc2s1,/,/,2.3%,/,/,/
COc1ccc2nc(NC(=O)C3CCN(C(=O)c4ccc(F)cc4)CC3)sc2c1,?,102.9%,-1.8%,9.28µM*,?,7.9%
CCc1ccccc1NC(=O)CSc1nc2c(oc3ccccc32)c(=O)n1C,/,/,2.8%,/,/,/
O=C(Nc1ccc2c(c1)OCO2)c1ccc(Br)c(S(=O)(=O)N2CCCC2)c1,2.62µM*,-34.0%,-13.6%,33.9%,?,3.9%
Cc1ccc(NC(=O)Cn2c(=O)n(Cc3ccc4c(c3)OCO4)c(=O)c3ccc(C(=O)NC4CCCCC4)cc32)c(C)c1,/,/,0.5%,/,/,/
CCc1c(O)nc(N2CCN(Cc3ccccc3)CC2)[nH]c1=O,0.6%,-4.7%,-0.1%,/,5.7%,-5.8%
CCOc1ccc(/C=N/n2c(C3CCCCC3)n[nH]c2=S)cc1,?,-36.3%,-2.5%,?,11.2µM*,97.2%
CCOC(=O)c1c(-c2ccc(C)o2)csc1NC(=O)CN1CCOCC1,/,116.8%,-0.3%,?,?,16.5%
COCCn1c(SCC(=O)NC2CC2)nnc1-c1ccco1,5.9%,-6.2%,3.1%,24.3%,7.2%,-8.3%
CCOC(=O)C1=C(C)N=C2SC(C(=O)OC)=CC(=O)N2C1c1ccc(F)cc1 (stereo unspecified),?,-31.5%,9.6%,?,-17.1%,19.9%
C=CCn1c(SCC(=O)Nc2ccc(NC(=O)c3ccco3)c(OC)c2)nnc1-c1ccncc1,13.1µM*,47.7%,-12.0%,?,?,12.3%
CCOC(=O)c1c(C)[nH]c(C)c1C(=O)CSc1nc2ccccc2c(=O)n1-c1ccc(F)cc1,?,-8.8%[2.29 µM],?,?,?,-9.9%
CCNC(=O)c1c(NC(=O)c2cc(=O)c3ccc(C)c(C)c3o2)sc2c1CCCC2,/,/,0.8%,/,/,/
O=C(CCC(=O)Nc1ccccc1)N/N=C/c1cccnc1,7.0%,-14.2%,-2.2%,5.22µM*,5.4%,18.7%
O=[N+]([O-])c1cc(S(=O)(=O)NCCN2CCOCC2)ccc1Sc1nnnn1-c1ccccc1,13.1µM*,127.3%,?,?,?,1.2%[11.6 µM]
CCN(CC)CCN1CCn2c3c(c4cc(C)ccc42)CCCC31 (stereo unspecified),3.7µM*,41.9%,-6.8%,9.28µM*,8.91µM*,-11.6%
CN(C)CCNS(=O)(=O)c1ccc(N2CCN(c3ccc(F)cc3)CC2)c([N+](=O)[O-])c1,11.7µM*,143.2%,-15.7%,?,10µM*,-22.5%
COc1cccc(CNc2ccc(N3CCC(C)CC3)cc2)c1OC,1.85µM*,-57.6%,1.6%,?,-10.6%,?
Cc1ccc(NC(=O)c2cnn(-c3ccc(C)c(C)c3)c2C2CCN(C(=O)OC(C)(C)C)CC2)c(C)c1,/,/,13.3%,/,/,/
SMILES,Pf growth 48h,AmpC no deterg,AmpC inh detg,Pf growth 96h,HCV inhibitor,AMA1-RON2 inh
Cc1ccccc1C(=O)OC1OC(=O)C(Cl)=C1N1CCOCC1 (stereo unspecified),-6.6%,2.82µM*,3.98µM*,?,-3.8%,0.0%
COc1ccc(C(=O)Nc2nnc(S(=O)(=O)N(C)c3ccc(Cl)cc3)s2)cc1OC,/,/,-2.6%,/,/,/
CN(C)c1ccc(-c2nnn(CC(=O)N3c4ccccc4CCc4ccccc43)n2)cc1,2.08µM*,-8.0%,-7.7%,-25.3%,-15.1%,4.0%
O=C(NCCc1ccccc1)c1ccc(NC(=O)c2cccnc2)cc1,-10.7%,-6.9%,0.6%,-15.7%,-3.1%,2.2%
Cc1cc2oc(C(=O)Nc3c(C)n(C)n(-c4ccccc4)c3=O)cc(=O)c2cc1C,/,/,12.4%,/,/,/
Fc1ccc(C(c2nnnn2Cc2ccccc2)N2CCSCC2)cc1 (stereo unspecified),?,-1.5%,-13.3%,/,12.2%,-2.3%
Cc1ccc(S(=O)(=O)NCCSc2nnnn2-c2ccc(Cl)c(C(=O)O)c2)cc1,/,/,-3.9%,/,/,/
Cc1cc(C(F)(F)F)c2c(=O)[nH]c(=O)n(Cc3ccccc3)c2n1,-7.4%,-20.3%,-13.4%,?,-29.6%,8.2%
O=C(Nc1ccc(C(=O)OC[C@@H]2CCCN3CCCC[C@H]23)cc1)c1cccc(Br)c1,1.85µM*,?,-2.8%,2.62µM*,11.2µM*,-19.9%
Cc1cc(C)cc(N2CCn3c2nc2c3c(=O)n(CCc3ccccc3)c(=O)n2C)c1,/,/,19.1%,/,/,/
O=C(Nc1nnc(-c2ccc(F)cc2)o1)c1cccc([N+](=O)[O-])c1,-27.1%,-17.6%,1.9%,?,12.6µM*,70.3%
COc1ccccc1CCNCc1ccc(OC)c(OCc2ccccc2)c1,0.0%,4.0%,2.4%,0.0%,10µM*,-12.4%
CCOC(=O)Cn1c(=O)c2c(nc(N3CCCCC3)n2Cc2ccccc2)n(C)c1=O,5.22µM*,144.6%,-0.1%,?,-27.7%,-6.6%
O=C(/C=C/c1ccccc1Cl)Nc1ccccc1,227.7%,-30.6%,-9.5%,72.8%,?,6.6%
C/C(=N\NC(=S)NCc1ccccc1)c1ccc(C(C)(C)C)cc1,9.28µM*,-33.4%,-11.4%,?,-21.5%,-4.8%
COc1ccc(CCNC(=O)[C@@H](NC(=O)N2CC(=O)Nc3ccccc32)C(C)C)cc1OC,-19.7%,0.8%,-8.5%,11.7µM*,2.6%,-7.7%
CC(C)OCC(O)CN1CCN(CCN2C(=O)c3cccc4cccc(c34)C2=O)CC1 (stereo unspecified),15.6%,10.3%,?,1.5%,?,-5.0%
